Assay results reported in PubChem BioAssay (Tox21).
A number with no mark means an inactive call. Calls follow the shape of the dose curve; as a rule, active = well fitted curve in the direction sought with a large enough effect in the repeat runs; inconclusive = weak or mixed curves; inactive = flat fitted curve, though single readings scatter.

Experiment: qHTS assay to test for compound auto fluorescence at 460 nm (blue) in HEK293 cell free culture (AID 720681)
Settings: cell-free medium, autofluorescence 405/460 nm (blue); series mostly up to 46 µM; fluorescence, % of fluorescent control: at the top concentration
Description: U.S. Tox21 Program National Center for Advancing Translational Sciences [NCATS] NIH Chemical Genomics Center [NCGC] U.S. Environmental Protection Agency [EPA] National Institutes of Environmental Health Sciences [NIEHS] National Toxicology Program [NTP] U.S. Food and Drug Administration [FDA] Tox21 Assay Overview: Compound auto fluorescence often interferes with screening of the compound library against various biological targets and signaling pathways. Some of these compounds may have fluorophoric properties. Such properties may interfere with the assay outputs resulting in false positives and/or negatives. To decrease such complications and ensure the compound activities are relevant in terms of biological response, the Tox21 10K compound library was screened for auto fluorescence. From the fluorophores used as reporter signals in our screening assays, the auto fluorescence equivalencies of compounds against three fluorophores have been evaluated: Triamterene, Fluorescein and Rose Bengal sodium for blue, green and red fluorescence, respectively. The fluorescence intensities were measured using Excitation/Emission wavelengths at 405/460nm, 485/535nm and 540/590nm for blue, green and red labels, respectively. This assay includes the blue fluorescence data.
Tox21 Assay Protocol Summary: 5 uL of culture medium (DMEM containing 10% FBS) per well was dispensed into black wall/clear bottom 1536-well plates using a Multidrop Combi Dispenser (ThermoFisher Scientific, Waltham, MA). After 23 nL compound or DMSO vehicle was transferred into assay plate by a pintool work station (Kalypsys, San Diego, CA), fluorescence intensities in the assay plates were measured by an Envision (PerkinElmer, Shelton, CT) plate reader using three labels for measuring blue, green and red fluorescence at […] 460, 535 and 590nm respectively.
% is scaled to controls: 0 for no effect and ±100 for the full control effect.

Q: Which “fluorescence, % of fluorescent control” value does the source give for `CC(=O)O[C@H]1C[C@H](O[C@H]2[C@@H](O)C[C@H](O[C@H]3[C@@H](O)C[C@H](OC4CC[C@@]5(C)C(CC[C@@H]6[C@@H]5CC[C@]5(C)[C@@H](C7=CC(=O)OC7)[C@@H](O)C[C@]65O)C4)O[C@@H]3C)O[C@@H]2C)O[C@H](C)[C@H]1O[C@@H]1O[C@H](CO)[C@@H](O)[C@H](O)[C@H]1O` (stereo partly specified) here?
A: The value was 0.27%.

Q: With `Clc1ccc([C@@H]2C[C@H]3CC[C@@H]2N3)cn1` as the compound, how does the “fluorescence, % of fluorescent control” value read?
A: The value was -0.0652% [at 91.3 µM].

Q: For `CCC(=O)O[C@](Cc1ccccc1)(c1ccccc1)[C@H](C)CN(C)C`, which “fluorescence, % of fluorescent control” value is on record?
A: The value was 0.057% [at 91.3 µM].

Q: Which “fluorescence, % of fluorescent control” value does the source give for `C[C@]12CC[C@H]3[C@@H](CCC4=CC(=O)CC[C@@]43C)[C@@H]1CC[C@@H]2OC(=O)CCc1ccccc1` here?
A: Its value is 0.127% [at 91.3 µM].

Q: For `CN1CCN=C(c2ccccc2)c2cc(Cl)ccc21`, which “fluorescence, % of fluorescent control” value is on record?
A: The value was 0.639%.

Q: Which “fluorescence, % of fluorescent control” value does the source give for `CN1C2CCC1CC(OC(c1ccccc1)c1ccc(Cl)cc1)C2` (stereo unspecified) here?
A: Its value is -0.0864%.

Q: Which “fluorescence, % of fluorescent control” value does the source give for `CC[C@@H](O)C(C[C@@H](C)N(C)C)(c1ccccc1)c1ccccc1` here?
A: Its value is 0.0667% [at 95.7 µM].

Q: Which “fluorescence, % of fluorescent control” value does the source give for `CCC(=O)O[C@H]1[C@@H](N2CCCCC2)C[C@H]2[C@@H]3CC[C@H]4C[C@H](OC(C)=O)[C@@H](N5CCCCC5)C[C@]4(C)[C@H]3CC[C@@]21C` here?
A: The value was -0.113%.

Q: Which “fluorescence, % of fluorescent control” value does the source give for `Cc1ccc2c(c1)[C@]13CCCC[C@@H]1[C@H](C2)N(C)CC3` here?
A: The value was -0.0254%.

Q: Which “fluorescence, % of fluorescent control” value does the source give for `COc1cc(C[C@H](C)N)c(OC)cc1Br` here?
A: The value was -0.1% [at 95.7 µM].

Q: For `C#C[C@]1(OC(=O)CCCCCC)CC[C@H]2[C@@H]3CCC4=CC(=O)CC[C@@H]4[C@H]3CC[C@@]21C`, which “fluorescence, % of fluorescent control” value is on record?
A: The value was 0.16%.
